Assay results published in PubChem BioAssay (NCI).
The panel holds about 83,000 compounds, 20% with a hit somewhere; the sample as a whole holds those more often.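 Note: values are percent growth. 100 is the growth of untreated cells, values between 100 and 0 indicate rising inhibition; between -100 and 0 indicates cell death.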 Active and inactive are the calls of the source. Rule for the calls: active = growth percent below 10; inactive = the rest.

What was measured:
Assay in all cases: NCI-60 one-dose screen, 48 h (100 = growth as untreated, 0 = no growth, -100 = all killed)
[1] = test system: DU-145 prostate; details: 10 µM unless noted
[2] = test system: K-562 leukemia; details: 10 µM unless noted
[3] = test system: MALME-3M melanoma; details: 10 µM unless noted
[4] = test system: MDA-MB-231 breast; details: 10 µM unless noted
[5] = test system: RXF 393 renal; details: 10 µM unless noted
[6] = test system: SF-268 CNS; details: 10 µM unless noted
[7] = test system: SF-295 CNS; details: 10 µM unless noted
[8] = test system: SF-539 CNS; details: 10 µM unless noted
[9] = test system: UACC-257 melanoma; details: 10 µM
[10] = test system: M14 melanoma; details: 10 µM unless noted
[11] = test system: HCT-15 colon; details: 10 µM unless noted
[12] = test system: HT29 colon; details: 10 µM unless noted
[13] = test system: SNB-19 CNS; details: 10 µM unless noted
[14] = test system: U251 CNS; details: 10 µM unless noted
[15] = test system: PC-3 prostate; details: 10 µM unless noted
[16] = test system: SK-MEL-5 melanoma; details: 10 µM unless noted
[17] = test system: UACC-62 melanoma; details: 10 µM unless noted
[18] = test system: LOX IMVI melanoma; details: 10 µM unless noted
[19] = test system: SK-MEL-28 melanoma; details: 10 µM unless noted
[20] = test system: SNB-75 CNS; details: 10 µM unless noted

Measured: growth

CCOC(=O)c1c(NC(=O)c2cccc(C(F)(F)F)c2)sc2c(CN3CCN(C)CC3)c(O)ccc12
inactive: [5] 35.1% | [6] 26.2% | [9] 28.1% | [16] 52.7%
active: [1] -85.6% | [2] 1.42% | [3] -86.6% | [4] -75.5% | [7] -81% | [8] -94.7% | [10] -54.6% | [11] -82.3% | [12] -31.6% | [13] -53.9% | [14] -79.1% | [15] -33.9% | [17] -67.5% | [18] -94.7% | [19] -60.5%

O=C1[C@H]2Cc3c([nH]c4ccccc34)[C@H](c3ccc(Cl)cc3)N2C(=O)CN1C1CCN(Cc2c(Cl)cccc2Cl)CC1
inactive: [1] 76.9% | [3] 79.6% | [4] 72.5% | [5] 53.9% | [6] 64.2% | [7] 86.8% | [8] 75.2% | [9] 101% | [10] 71.5% | [11] 39.5% | [12] 18.2% | [13] 80.6% | [14] 69.5% | [15] 49.3% | [16] 66.3% | [17] 88.8% | [18] 15.3% | [19] 98.8%
active: [2] 6.9%

Oc1ccc(CSc2nnc(-c3cnccn3)n2-c2ccccc2)c2cccnc12
active: [7] 7.13% | [16] -22.6% | [17] 2.61%
inactive: [1] 35.6% | [2] 19.6% | [3] 42.9% | [4] 32.1% | [5] 33.7% | [6] 22.4% | [8] 22.7% | [9] 17.4% | [10] 16.8% | [11] 19.3% | [12] 79.5% | [13] 19.7% | [14] 20.4% | [15] 30% | [18] 15.5% | [19] 32.5%

CCN(CC)CCN1C(=O)c2c(c3c4cccnc4[nH]c3c3ccc4ccccc4c23)C1=O
inactive: [1] 54.7% | [2] 18.7% | [3] 86.7% | [4] 89.7% | [5] 78.8% | [6] 50.3% | [7] 35.4% | [8] 76.5% | [9] 98.2% | [10] 61.1% | [11] 58.7% | [12] 66.7% | [20] 54.3% | [13] 59.5% | [14] 63.5% | [15] 59.2% | [17] 69.2% | [19] 106%

Oc1ccc(-c2nnc(SCc3ccc(O)c4ncccc34)n2-c2ccccc2)cc1
active: [3] 3.9% | [5] -7.54% | [7] 5.53% | [8] -6.02% | [9] -4.16% | [10] -28% | [14] 9.39% | [16] -44.6% | [17] -4.05% | [18] 5.09%
inactive: [1] 24.6% | [2] 10.8% | [4] 30.1% | [6] 10.2% | [11] 20.3% | [12] 24.9% | [13] 14.7% | [15] 32.3% | [19] 17%

O=C(CCCCCCN1CC(=O)N2[C@@H](c3cccc(Cl)c3)c3[nH]c4ccccc4c3C[C@H]2C1=O)NO
inactive: [1] 46.3% | [2] 24% | [3] 29.1% | [4] 39.5% | [6] 64.4% | [7] 52% | [8] 50.6% | [9] 44% | [10] 45.6% | [11] 85.7% | [12] 30.6% | [13] 61.2% | [14] 44.9% | [15] 42.6% | [16] 33.6% | [17] 16% | [19] 40.2%
active: [5] 9.1% | [18] -80.3%

C/C(=C(/C)C1CC1CCN(C(=O)c1ccccn1)S(=O)(=O)c1ccc(C)cc1)C1CCCCC1 (configuration not stated)
inactive: [1] 98.9% | [2] 96.8% | [3] 104% | [4] 91.5% | [5] 115% | [6] 97.5% | [7] 90.4% | [8] 99.4% | [9] 96.7% | [10] 101% | [11] 91.8% | [12] 98.3% | [13] 98.4% | [14] 103% | [15] 93.4% | [16] 78.6% | [17] 63.6% | [18] 97.8% | [19] 97.3%

NC(=O)N1N=C(c2cc3ccccc3oc2=O)CC1c1cn(-c2ccccc2)nc1-c1ccc(Cl)cc1 (configuration not stated)
inactive: [1] 56.6% | [2] 27.4% | [3] 69.6% | [4] 54.3% | [5] 88.2% | [6] 54.5% | [7] 19.6% | [8] 42.8% | [9] 59.5% | [10] 43.9% | [11] 19.4% | [12] 35.9% | [13] 45% | [14] 30.5% | [15] 25.9% | [16] 19.5% | [17] 38.7% | [18] 20.3% | [19] 60.1%

O=C1[C@@H]2Cc3c([nH]c4ccccc34)[C@H](c3c(Cl)cccc3Cl)N2C(=O)CN1C1CCN(Cc2c(F)cccc2F)CC1
inactive: [1] 58.8% | [2] 66.3% | [3] 64.9% | [4] 69% | [5] 65.4% | [6] 76.1% | [7] 101% | [8] 52.2% | [9] 99.1% | [10] 75.2% | [11] 52.2% | [12] 63.9% | [13] 81.7% | [14] 73.5% | [15] 69.9% | [16] 53.4% | [17] 76.8% | [19] 75%
active: [18] -47.1%

O=C(COc1ccc(/C=C2\SC(=O)NC2=O)cc1)Nc1ccc(C(=O)/C=C/c2cc3ccccc3nc2Cl)cc1
active: [5] 1.92% | [12] 4.19%
inactive: [1] 88.7% | [2] 41% | [3] 98.5% | [4] 86.6% | [6] 78.2% | [7] 75.6% | [8] 81.5% | [9] 75.3% | [10] 80% | [11] 76.8% | [13] 82% | [14] 69% | [15] 65.6% | [16] 33.5% | [17] 70.6% | [18] 47.8% | [19] 99.2%

O=[N+]([O-])c1ccc(-c2nnc(SCc3ccc(O)c4ncccc34)n2-c2ccccc2)cc1
inactive: [1] 29% | [2] 21.2% | [3] 19.6% | [4] 24.8% | [5] 16.3% | [6] 23.6% | [8] 11.7% | [9] 42.5% | [10] 24.2% | [11] 19.2% | [12] 65.8% | [13] 14.4% | [14] 14% | [15] 21% | [17] 27.7% | [19] 43.4%
active: [7] 5.71% | [16] 1.12% | [18] -19.9%

O=[N+]([O-])c1ccc(-c2nnc(SCc3ccc(O)c4ncccc34)o2)cc1
active: [7] 9.85% | [16] -6.14%
inactive: [1] 29.5% | [2] 17.6% | [3] 21.5% | [4] 38.1% | [5] 14.8% | [6] 27.7% | [8] 23.5% | [9] 18.6% | [10] 27.4% | [11] 10.9% | [12] 47.4% | [13] 22.2% | [14] 16.2% | [15] 15% | [17] 25.3% | [18] 25% | [19] 38.9%

O=C(Nc1cc(F)cc2cccnc12)c1cnc(N2CCOCC2)cn1
inactive: [1] 68.5% | [2] 22.7% | [3] 53.6% | [4] 54.7% | [5] 59.8% | [6] 94.3% | [7] 97.4% | [8] 87.6% | [9] 30.6% | [10] 70.6% | [11] 32.4% | [12] 30.1% | [13] 88.6% | [14] 94.6% | [15] 62.9% | [16] 83.5% | [17] 84.9% | [18] 19.4% | [19] 77.4%

CCCCOc1ccc(S(=O)(=O)N2CCN(c3nccc(N4CCOCC4)n3)CC2)cc1
inactive: [1] 20.3% | [2] 50.8% | [3] 97.6% | [4] 21.5% | [5] 52.3% | [6] 13.3% | [8] 65.3% | [9] 12% | [10] 18.6% | [12] 13.5% | [13] 71.4% | [14] 27.2% | [15] 41.3% | [16] 46.8% | [19] 21.1%
active: [7] -40.2% | [11] 7.04% | [17] -7.93% | [18] -67.9%

COc1ccc(-c2nnc(SCc3ccc(O)c4ncccc34)n2-c2ccccc2)cc1
inactive: [1] 24.8% | [2] 13.3% | [3] 10.6% | [4] 30.9% | [6] 18.1% | [9] 13.6% | [12] 59.2% | [13] 14.4% | [14] 11.2% | [15] 20.7% | [19] 20.2%
active: [5] 7.27% | [7] -1.96% | [8] 4.55% | [10] -13.5% | [11] 9.65% | [16] -11% | [17] 2.62% | [18] -10.9%

O=C(c1ccc(O)cc1)[C@@H]1[C@@H]2CCCN2[C@@]2(C(=O)N(C(=O)c3ccc(F)cc3)c3ccccc32)[C@H]1c1ccc(F)cc1
inactive: [1] 102% | [2] 75.7% | [3] 84.2% | [4] 82.5% | [5] 105% | [6] 89.9% | [7] 96.2% | [8] 85.4% | [9] 103% | [10] 95.1% | [11] 86.6% | [12] 104% | [20] 73.5% | [13] 93.3% | [14] 94.3% | [15] 78.3% | [17] 75.4% | [19] 99.2%
